Source: PubChem BioAssay (NCATS)
Records with an inconclusive call do not appear. The source made the active and inactive calls. Calls come from the whole dose curve; as a rule, active = well fitted inhibition curve with a large enough effect; inconclusive = small, poorly fitted or top-dose-only effect; inactive = flat fitted curve, though single readings scatter.

Legend:
Assay in all cases: qHTS profiling for inhibitors of Plasmodium falciparum proliferation (AID 504749); note: nearly all actives have a fitted effect of over 60% in size
Conditions in all cases: P. falciparum in erythrocytes, SYBR Green DNA, 72 h
CP203 = tested on: CP203
Outline: (§1)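 SYBR Green fluorescence of parasite DNA, read after lysis and overnight dark incubation, measured growth over 72 h in erythrocyte culture at 0.3% parasitemia and 2.5% hematocrit. Data normalised to DMSO and 0.29 uM artemisinin, with plate-drift correction.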

CP211 = tested on: CP211
Outline: as §1

CP215 = tested on: CP215
Outline: as §1

CP217 = tested on: CP217
Outline: as §1

CP237 = tested on: CP237
Outline: as §1

CP238 = tested on: CP238
Outline: as §1

CP247 = tested on: CP247
Outline: as §1

CP250 = tested on: CP250
Outline: as §1

CP252 = tested on: CP252
Outline: as §1

CP256 = tested on: CP256
Outline: as §1

CP260 = tested on: CP260
Outline: as §1

CP262 = tested on: CP262
Outline: as §1

CP265 = tested on: CP265
Outline: as §1

CP269 = tested on: CP269
Outline: as §1

CP286 = tested on: CP286
Outline: as §1

CP291 = tested on: CP291
Outline: as §1

CP297 = tested on: CP297
Outline: as §1

CP305 = tested on: CP305
Outline: as §1

CP266 = tested on: CP266
Outline: as §1

CP268 = tested on: CP268
Outline: as §1

Measured: Potency
Potency is the fitted concentration of half-maximal effect.

CC(=O)O[C@H]1C(=O)[C@@]2(C)[C@H]([C@H](OC(=O)c3ccccc3)[C@]3(O)C[C@H](OC(=O)[C@H](O)[C@@H](NC(=O)c4ccccc4)c4ccccc4)C(C)=C1C3(C)C)[C@]1(OC(C)=O)CO[C@@H]1C[C@@H]2O
active: CP203 849 nM | CP211 478 nM | CP215 1350 nM | CP217 562 nM | CP237 708 nM | CP238 251 nM | CP247 355 nM | CP250 708 nM | CP252 178 nM | CP256 282 nM | CP260 355 nM | CP262 953 nM | CP265 891 nM | CP269 536 nM | CP286 178 nM | CP291 478 nM | CP297 757 nM | CP305 601 nM

CC[C@]1(O)CC2CN(CCc3c([nH]c4ccccc34)[C@@](C(=O)OC)(c3cc4c(cc3OC)N(C)[C@H]3[C@@](O)(C(=O)OC)[C@H](OC(C)=O)[C@]5(CC)C=CCN6CC[C@]43[C@@H]65)C2)C1 (stereo partly drawn)
active: CP203 4260 nM | CP211 1510 nM | CP215 2130 nM | CP217 3980 nM | CP237 158 nM | CP238 3160 nM | CP247 355 nM | CP250 3550 nM | CP252 3550 nM | CP256 2510 nM | CP260 158 nM | CP262 1070 nM | CP265 3980 nM | CP266 3790 nM | CP268 6750 nM | CP269 1900 nM | CP286 158 nM | CP291 1900 nM | CP297 3010 nM | CP305 3380 nM
